Consider 40 compounds from ChEMBL document CHEMBL3988442, “University of Dundee, Small-Polar-MMV Screening Library” (2021).

The target of this test is AMP-activated protein kinase, AMPK (Homo sapiens) (UniProt P54646+O43741+P54619+Q9UGJ0+Q9Y478+Q13131+Q9UGI9). Put plainly: AMP-dependent Kinase enzyme assay. An in vitro enzyme assay that detects ADP turnover that is directly proportional to AMPK activity. This uses naive AMPK that is activated during the assay with MK-8722. The test is classed as functional. The arrangement: scale not given: direction of the effect not stated beside the values. The conditions noted are these: 30 µM.
Turning to `O=S(=O)(NCCCn1cccn1)c1ccc2c(c1)CCC2`, the Percent Effect is 12.2%.

`CCOC(=O)N1CCN(C(=O)Cn2ccc3ncccc3c2=O)CC1`: the Percent Effect is -0.626%.

Consider `COC(CNC(=O)CNC(=O)c1ccccc1)c1cccc(Cl)c1` (stereo not given), for which the Percent Effect worked out at 4.84%.

Turning to `CCc1cc(=O)[nH]c(-c2ccc(NC(CO)CC(C)C)nc2)n1` (stereo not given), the Percent Effect is 4.58%.

Consider `Cc1cc(C(=O)N2CCN(c3ncc4c(n3)CCOC4)CC2)sc1C`, for which the Percent Effect was 16.3%.

Turning to `Cc1nc(-c2ccnn2C)cc(C2CCCN(S(C)(=O)=O)C2)n1` (stereo not given), the Percent Effect stood at 13.9%.

Consider `O=C(CCn1cccn1)NCCOc1cccc(Cl)c1`, for which the Percent Effect was -3.1%.

As for `Cc1ccc(CNCc2nccn2C)c(OCC2CC2)c1`, the Percent Effect was determined as 3.02%.

As for `CC(=O)N1CCN(CCNC(=O)NC(C)Cn2ccnc2)CC1` (stereo not given), the Percent Effect was -2.62%.

On to `CN(C)C(=O)CN1CCC(c2c(C(N)=O)sc3ncccc23)C1` (stereo not given), for which the Percent Effect came to 14.7%.

For the compound `CN(C)S(=O)(=O)N1CC[C@]2(O)CCN(c3cc(C#N)ccn3)C[C@@H]2C1`, the Percent Effect is -3.03%.

`Cc1ccc(-c2nc(CN3CCOCC3)no2)cc1N1CCNC1=O`: the Percent Effect turned out to be 7.88%.

Turning to `CCS(=O)(=O)Nc1ccc2[nH]c(C3CCC3)nc2c1`, the Percent Effect is -4.1%.

As for `CCCn1cc(-c2cc(C(=O)N(C)C)c3ccc(C)cc3n2)cn1`, the Percent Effect stood at 11.6%.

With `CCCc1ccc(CN2CCC3(CCC(=O)N(CCO)C3)CC2)o1`, the Percent Effect is 12.9%.

For the compound `COCCN(C)C[C@@H]1CN(c2cc(C)nc3ccccc23)C[C@@H]1CO`, the Percent Effect is -6.62%.

In the case of `CS(=O)(=O)N1CCCCC1c1ccc(Nc2cnccn2)nc1` (stereo not given), the Percent Effect stood at 4.25%.

For `O=C(Cc1ccccc1O)NC1CCCN(c2ccccc2F)C1=O` (stereo not given), the Percent Effect is 8.51%.

For the compound `CCC1COCCN1C(=O)NCc1nccn1CC(C)C` (stereo not given), the Percent Effect is -3.83%.

Consider `Cc1ccc(S(=O)(=O)N(CC2CCOC2)C2CC2)cc1N(C)C` (stereo not given), for which the Percent Effect was -15%.

Turning to `Cc1ccccc1CCC1CCCN(C(=O)Cc2cc(=O)[nH]c(N)n2)C1` (stereo not given), the Percent Effect was -3.84%.

With `CC(c1ccncn1)N(C)S(=O)(=O)NCc1ccccc1` (stereo not given), the Percent Effect was -13.5%.

On to `CNc1ccc(C2CN(c3cc(C)nc(N)n3)CCO2)nc1` (stereo not given), for which the Percent Effect turned out to be 17.3%.

For the compound `COCc1ncc(CN2CCC3(CCNCC3)CC2)cn1`, the Percent Effect was -3.83%.

With `O=C(c1cncc(NCC2COc3ccccc3C2)n1)N1CCCC1` (stereo not given), the Percent Effect came out at 8.04%.

In the case of `COc1ccc(Cl)cc1CN(CC(N)=O)C(C)C`, the Percent Effect is -4.14%.

On to `Fc1ccccc1OC1CCN(CCn2cc3ccccc3n2)CC1`, for which the Percent Effect stood at 6.19%.

Turning to `CC(C)c1nc(C2CCCN2CCN2CCCCC2)no1` (stereo not given), the Percent Effect was -7.59%.

Consider `CCNc1ncc(C(=O)NCc2csc(-c3ncccn3)n2)cn1`, for which the Percent Effect is 3.97%.

Take `COc1ccc(NC(=O)c2cnc(C3CCN(C)CC3)nc2C)cc1`: the Percent Effect was 3.65%.

As to `Cc1cc(-c2cnc(N3CCC(O)CC3)nc2C(C)C)on1`, the Percent Effect turned out to be 20.1%.

With `Cc1ccc(C2(O)CCN(C(=O)CCn3ccc(=O)[nH]c3=O)CC2)nc1`, the Percent Effect was found to be 1.66%.

Regarding `CCCN(CCc1ccccn1)C(=O)Cn1cc(C)cn1`, the Percent Effect was 3.83%.

With `Cc1ccc(-c2ccccc2CC2(C(=O)NC(C)C)CCCNC2)cc1` (stereo not given), the Percent Effect is 6.43%.

Consider `CC(C)N(Cc1ccccn1)C(=O)CCOc1cccc(F)c1`, for which the Percent Effect is -0.803%.

Take `COc1nccc(N2CC[C@@H](N3CCN(C)CC3)[C@H](O)C2)c1C#N`: the Percent Effect is -9.72%.

Regarding `Cc1nccn1CCCN1CCCC(c2nccn2C)C1` (stereo not given), the Percent Effect is -14.7%.

Consider `COc1ccccc1OC(C)CNC(=O)c1cnc[nH]1` (stereo not given), for which the Percent Effect came to 0.827%.

As to `Cc1noc(C)c1-c1n[nH]c2c1CN(S(=O)(=O)c1ccsc1)CC2`, the Percent Effect amounted to 7.37%.

As for `CC(C)c1cc(NC(CCO)c2ccccc2)n2nccc2n1` (stereo not given), the Percent Effect turned out to be 13.4%.
